Screening results (PubChem BioAssay)
Hits are enriched below; roughly 3.2% of the tested compounds scored in any of these assays.
PAX8 reporter: PAX8 transcriptional activity inhibition. 360,000 tested, 1.2% active. RMG-I TPO-luciferase reporter, SteadyGlo, 24 h. inhibition, % at 12.6 µM. AID 652154;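 active = mean replicate inhibition at least 60% with every replicate also reaching 60%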;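 note: luciferase light reporting Pax8 driven TPO promoter activity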
LGR2 antag: blocks bursicon-induced cAMP signaling via Drosophila LGR2 | HEK293 LGR2, CRE-luciferase, bursicon-stimulated, 4 h | inhibition, % at 9.99 µM | 380,000 tested, 0.35% active | AID 720647;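 active = drop in luminescence signal, shown as inhibition above about 50% in the replicate tests, limit read from the data, passing the limit was not always enough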;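 note: agonist challenge used bursicon conditioned medium at about half maximal strength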
EBV LMP1 NFkB: inhibitors of Epstein-Barr LMP1-induced NF-kappaB reporter; 350,000 tested, 0.69% active; LMP1-induced NF-kappaB luciferase reporter cells, luminescence; inhibition, % at 12.5 µM; in the data active = inhibition above about 41%
TWEAK Fn14 block: blocks TWEAK-Fn14 interaction in a reporter cell assay; TWEAK-stimulated Fn14 reporter cells, luciferase luminescence, 8 h; inhibition, % at 10 µM; 360,000 tested, 2% active; AID 1159606; in the data active = inhibition above about 50%
TROY signal inh: blocks TROY-dependent signaling in reporter cells; Q293 LMP1-TROYcd NF-kB luciferase reporter, 4 h; inhibition, % at 10 µM; 360,000 tested, 0.98% active; AID 1347056;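 active = compounds whose plate-normalised and pattern-corrected inhibition of the luciferase reporter signal at the single screening dose is 50% or more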
EWS-Fli inh: inhibitors of EWS/Fli oncoprotein transcriptional activity | A673 NR0B1-luciferase reporter, viability-normalised | inhibition, % at 12.6 µM | 350,000 tested, 0.67% active | AID 651661;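 active = mean inhibition of at least 50% after viability correction, with every replicate also passing that limit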;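 note: firefly luciferase signal divided by Alamar Blue viability fluorescence both relative to DMSO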
Each line names hits and unclear results; the compound was inactive in the other large screens.

CCN1C(=O)[C@@H]2[C@@H](c3ccc(-c4ccc(Cl)c(Cl)c4)cc3)N3CCC[C@@]3(C(=O)OC)[C@@H]2C1=O	EBV LMP1 NFkB 74.7
COc1ccc2c3c([nH]c2c1)[C@H](CO)NCC31CN(S(=O)(=O)c2cccs2)C1	none (no result: PAX8 reporter, EBV LMP1 NFkB, TWEAK Fn14 block, TROY signal inh)
CC(C)C[C@H](NC(=O)c1nc[nH]c1C(=O)N[C@@H](CC(C)C)C(=O)OC(C)(C)C)C(=O)OC(C)(C)C	PAX8 reporter 65.9
c1ccc2c(c1)Nc1ccncc1S2	TWEAK Fn14 block 55 (no result: LGR2 antag)
CC(=O)O[C@@H]1C[C@H]2C(C)(C)C(=O)C=C[C@]2(C)[C@H]2CC[C@@]3(C)[C@H](c4ccoc4)OC(=O)[C@H]4O[C@]43[C@@]21C	PAX8 reporter 75
CO[C@@H]1CN(C)C(=O)c2ccc(NC(=O)NC3CCCCC3)cc2OC[C@@H](C)N(CCc2ccccc2)C[C@H]1C	PAX8 reporter 66 (no result: EBV LMP1 NFkB, TWEAK Fn14 block, TROY signal inh)
Cc1cc(C(=O)N/N=C2\CC(=O)CC(C)(C)C2)c(C)n1-c1ccccc1	TROY signal inh 53
N#C[C@@H]1[C@H](c2ccc(-c3ccccc3F)cc2)[C@H](CO)N1C(=O)C1CC1	none (no result: EBV LMP1 NFkB, TWEAK Fn14 block, TROY signal inh)
C[C@H](CO)N1C[C@H](C)[C@H](CN(C)Cc2ccc(Cl)c(Cl)c2)Oc2ccc(NS(=O)(=O)c3cn(C)cn3)cc2CC1=O	EWS-Fli inh 64.7 (no result: EBV LMP1 NFkB, TWEAK Fn14 block, TROY signal inh)
COc1cccc(Nc2nc(NCC3CCCO3)c3ccccc3n2)c1 (stereo not given)	TWEAK Fn14 block 88 (no result: PAX8 reporter, LGR2 antag, EWS-Fli inh)
COc1cccc(/C=C2\SC(=S)N(CCCC(=O)Nc3cc(C)on3)C2=O)c1	none (no result: PAX8 reporter)
COc1ccc2cc3cc(C(=O)N4CCCCCC4)oc3nc2c1	TWEAK Fn14 block 54 (no result: PAX8 reporter, LGR2 antag, EWS-Fli inh)
COc1cc(OC)cc(C(=O)O/N=C(\N)c2cccc(C)c2)c1	none
CCOC(=O)N1CCN(C(=O)C2CCC(=O)N(Cc3ccccc3OC)C2)CC1 (stereo not given)	EBV LMP1 NFkB 46
COc1ccc(NC(=O)N(C)C[C@@H]2Oc3ncc(-c4ccc(C#N)cc4)cc3C(=O)N([C@H](C)CO)C[C@H]2C)cc1	none (no result: PAX8 reporter, EBV LMP1 NFkB, TWEAK Fn14 block, TROY signal inh)
CN(C)C(=O)[C@@H]1[C@@H](CO)[C@@H]2Cn3c(ccc(-c4ccccc4)c3=O)[C@H]1N2C(=O)C1CCCC1	none (no result: PAX8 reporter, EBV LMP1 NFkB, TWEAK Fn14 block, TROY signal inh)
COc1ccccc1NC(=O)N[C@H]1CC[C@@H](CC(=O)N2CCC(Cc3ccccc3)CC2)O[C@H]1CO	none (no result: EBV LMP1 NFkB, TWEAK Fn14 block, TROY signal inh)
CCCCC(=O)NC(c1ccc(Cl)cc1)c1ccc2cccnc2c1O (stereo not given)	PAX8 reporter 73.4, EBV LMP1 NFkB 67.1
COc1cc2c(cc1NC(=O)Nc1ccc(C)cc1)oc1ccccc12	none (no result: PAX8 reporter, LGR2 antag, EWS-Fli inh)
Cc1ccccc1C(=O)NNc1ccc([N+](=O)[O-])cc1	none (no result: PAX8 reporter)
Cc1ccc(S(=O)(=O)NC23CC4CC(CC(C4)C2)C3)cc1	none
CCOC(=O)C1(CCCc2ccccc2)CCN(C2CCSCC2)CC1	TWEAK Fn14 block 54.6
C[C@H]1CN([C@@H](C)CO)C(=O)CCCn2cc(nn2)CO[C@H]1CN(C)C(=O)Nc1ccc2c(c1)OCCO2	none (no result: PAX8 reporter, EBV LMP1 NFkB, TWEAK Fn14 block, TROY signal inh)
Cc1cc(NC(=O)CCN2C(=O)/C(=C/c3ccccc3Cl)SC2=S)no1	none
Cc1ccc(S(=O)(=O)N(C)C[C@H]2Oc3ccc(NC(=O)Nc4c(C)noc4C)cc3CC(=O)N([C@@H](C)CO)C[C@H]2C)cc1	none (no result: EBV LMP1 NFkB, TWEAK Fn14 block, TROY signal inh)
O=C(N[C@@H]1CC[C@@H](CCn2cc(-c3cccnc3)nn2)O[C@H]1CO)c1ccccc1F	none (no result: EBV LMP1 NFkB, TWEAK Fn14 block, TROY signal inh)
O=S(=O)(c1ccc(Br)cc1Cl)N1CCN(CCO)CC1	none
COc1ccc(NCc2nnc(SCc3ccc(Cl)cc3)n2-c2ccccc2)cc1	TROY signal inh 60 (no result: EWS-Fli inh)
COc1cc(CN2CCCC(N3CCN(c4ccccc4C)CC3)C2)cc(Cl)c1O (stereo not given)	EBV LMP1 NFkB 78
Cc1ccnc(NC(=O)c2cccc(S(=O)(=O)N3CCCC3)c2)c1	none
COCC(=O)N1C[C@H](C)[C@H](OC)CN(C)C(=O)c2ccc(NC(=O)Nc3cccc(F)c3)cc2OC[C@@H]1C	EWS-Fli inh 56 (no result: PAX8 reporter, EBV LMP1 NFkB, TWEAK Fn14 block, TROY signal inh)
O=C(N/N=C/c1cc([N+](=O)[O-])ccc1O)C12CC3CC(CC(C3)C1)C2	none
C[C@@H]1CCCCO[C@H](CN(C)C(=O)C2CCCCC2)[C@@H](C)CN([C@@H](C)CO)C(=O)c2cc(NC(=O)Nc3ccc(F)cc3)ccc2O1	PAX8 reporter 104 (no result: EBV LMP1 NFkB, TWEAK Fn14 block, TROY signal inh)
O=[N+]([O-])c1ccc2nc(/C=C/c3ccc(Cl)cc3)[nH]c2c1	TWEAK Fn14 block 76, TROY signal inh 71 (no result: PAX8 reporter, EWS-Fli inh)
CN(C)c1ccc(-n2cccc2/C=C/[N+](=O)[O-])cc1	PAX8 reporter 72, TWEAK Fn14 block 60 (no result: LGR2 antag)
COc1ccc(S(=O)(=O)NCc2ccco2)cc1C(=O)N1CCOCC1	none
